High-throughput results: PubChem, National Center for Advancing Translational Sciences (NCATS)
BRCA1 expr up – BRCA1 expression activation; Potency, µM (titrated, usually from 46.1 µM), for inactives: at the highest dose activation, most hits filed as activators; 380,000 compounds, 1.1% hits; MCF7-BRCA1-FFLuc reporter, luminescence, 48 h; response scale: scaled: vehicle 0%, 10 µM genistein 100%; AID 624202; note: nearly all actives have a fitted effect of over 80% in size
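First, MCF7-BRCA1-FFLuc cells (2000/well) attach for 2 h; next, compounds are pin-added and incubated 48 h at 37 °C; finally, luciferase reagent is added and luminescence read after 15 min.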
Tb PFK inh – T. brucei PFK enzyme inhibition. O15648. T. brucei PFK, ADP-Glo luminescence. Potency, µM (titrated, usually from 57.5 µM), for the others: at the top dose activity, negative = inhibition, most hits filed as inhibitors. 330,000 compounds, 0.17% hits. AID 485367;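 note: 0% = uninhibited 1x PFK enzyme wells and -100% = no-enzyme wells; nearly all actives have a fitted effect of over 60% in size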
Target sequence (O15648 whole entry, looked up): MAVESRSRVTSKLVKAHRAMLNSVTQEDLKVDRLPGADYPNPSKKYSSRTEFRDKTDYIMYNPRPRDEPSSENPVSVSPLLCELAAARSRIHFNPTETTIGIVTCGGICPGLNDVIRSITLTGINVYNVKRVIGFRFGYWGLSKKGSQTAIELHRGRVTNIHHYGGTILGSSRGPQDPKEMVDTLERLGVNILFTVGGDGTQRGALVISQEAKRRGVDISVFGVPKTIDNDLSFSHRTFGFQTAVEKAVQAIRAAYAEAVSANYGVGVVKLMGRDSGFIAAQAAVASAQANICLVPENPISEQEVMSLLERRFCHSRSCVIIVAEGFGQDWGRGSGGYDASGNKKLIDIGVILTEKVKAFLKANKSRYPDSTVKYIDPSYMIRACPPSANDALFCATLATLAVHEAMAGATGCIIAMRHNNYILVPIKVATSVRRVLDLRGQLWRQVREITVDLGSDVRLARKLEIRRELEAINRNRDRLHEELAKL
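Activity is normalized to no-enzyme wells (full inhibition) and 1.25 nM enzyme wells (no inhibition). Reaction: 0.5 mM F6P, 0.1 mM ATP, 45 min RT, ADP-Glo luminescence; concentration-response curves fitted and classed by quality.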
PLK1 PBD block – blocks phosphopeptide binding to human PLK1 polo-box domain. Plk1 PBD binding of FITC phosphopeptide, fluorescence polarization. Potency, µM, without a hit: max response, negative = inhibition, hits mostly inhibitors. 360,000 compounds, 2.8% hits. AID 720504; note: series mostly up to about 57 µM; % is set by controls: 0 for no effect and ±100 for the full control effect; nearly all actives have a fitted effect of over 65% in size
VDR inh – vitamin D3 receptor (human) inhibition; VDR-SRC2-3 peptide fluorescence polarization, 2 h; Potency, µM, inactives show max response, negative = inhibition, most hits filed as inhibitors; 400,000 compounds, 0.93% hits; AID 504847; note: % is set by controls: 0 for no effect and ±100 for the full control effect
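Signal is fluorescence polarization, reporting how far test compounds block the interaction of VDR with the SRC2-3 coregulator peptide after a 2 h room-temperature incubation.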
The depositor's hits bear a star; u = inconclusive; x = no result given. Rows were chosen to be rich in hits. Some 3.9% of all compounds tested hit in one or more screens of this group. Calls come from the whole dose curve; as a rule, active = well fitted curve in the direction sought with a large enough effect; inconclusive = small, poorly fitted or top-dose-only effect, or another doubt; inactive = no such curve, though single readings can be large; an effect the other way counts as inactive or inconclusive. Potency is the fitted concentration of half-maximal effect.

SMILES	BRCA1 expr up	Tb PFK inh	PLK1 PBD block	VDR inh
CCn1c(N)c(C(=O)Nc2ccccc2C(=O)OC)sc1=S	-58%	1%	12µM*	-5%
Cn1cc(Br)c(C(=O)N2CCN(c3cccc(Cl)c3)CC2)n1	3%	-1%	-11%	1%
CCN1C(=NCc2cccc(C(F)(F)F)c2)N[C@@H](c2cccc(C(F)(F)F)c2)C(C(=O)OC)=C1C	-68%	x	x	x
Nc1nonc1-c1nc2ccccc2n1Cc1c(Cl)cccc1Cl	x	x	x	-11%
Cc1ccccc1CSCc1nc(N)nc(Nc2ccccc2C)n1	11µM*	0%	-5%	9%
CCNc1cccc2c1C(=O)N(C)C2=O	6%	6%	24µM*	-1%
COc1ccc2[nH]c3c(=O)n(CCCCC(=O)N4CCCC4)c(=S)[nH]c3c2c1	-10%	-11%	-10%	5%
COc1cccc(/C=N/N2CCN(c3ccc(Cl)cc3)CC2)c1OC	-2%	-1%	2%	5%
COc1ccc(/C=N/N=C2/SCC(=O)N2Cc2ccccc2)cc1	5.6µM*	-2%	-2%	-13%
CCc1ccc(C(=O)NNC(=O)OC)cc1	-9%	0%	9.5µM*	u
O=S(c1ccccc1O)S(=O)c1ccccc1O (centres undefined)	-16%	x	0.6µM*	35µM*
Cc1ccc(Cl)cc1N1CCN(C(=O)c2ccc3c(c2)N(Cc2ccccc2F)C(=O)c2ccccc2S3(=O)=O)CC1	5%	x	x	3%
CCOC(=O)CCC(=O)Nc1cc(S(=O)(=O)N2CCOCC2)ccc1N1CCCCC1	1%	-5%	-1%	15%
Cc1ccnc(N2C(=O)c3cccc4c([N+](=O)[O-])ccc(c34)C2=O)c1	-82%	-3%	u	7%
O=C(/C=C/c1ccc(Cl)cc1)NC(=S)Nc1ccc(C(=O)O)cc1	-4%	2%	30µM*	-19%
NC(=S)N/N=C/c1cn(-c2ccccc2)nc1-c1cccnc1	38%	-1%	3.4µM*	28µM*
CS(=O)(=O)N(CC(=O)NCc1ccc(Cl)cc1)C1CCCCC1	-1%	0%	3µM*	-7%
Cc1ccc(NC(=O)CN2C(=O)S/C(=C\c3cc(C)n(-c4ccc(C(=O)O)cc4)c3C)C2=O)cc1	-14%	-3%	27µM*	-8%
O=C(NCCOc1ccccc1Cl)c1cc(F)c(F)cc1Cl	7.1µM*	-3%	-4%	-10%
CC(NC(=O)c1ccccc1Br)c1nnc(SCC(=O)NC2=NCCS2)n1C (centres undefined)	13%	-4%	-14%	13%
C=C1CCC(O)C/C1=C/C=C1\CCC[C@]2(C)[C@@H]([C@H](C)/C=C/[C@H](C)C(C)C)CC[C@@H]12 (some centres undefined)	x	x	x	50µM*
Cn1ncc2c(=S)nc(Cl)[nH]c21	-32%	x	27µM*	u
Fc1ccc(COc2ccc(/C=N/n3cnnc3)cc2)cc1	16µM*	-3%	-10%	5%
CCCCN1C(=O)C(CC(=O)NC2CCCC2)CC(C(=O)N(C(C)C)C(C)C)=C1C (centres undefined)	3%	x	-15%	x
O=C(O)Cc1ccc(C(=O)c2ccccc2)s1	16%	0%	-8%	-2%
SMILES	BRCA1 expr up	Tb PFK inh	PLK1 PBD block	VDR inh
O=C(NCC(=O)N1CCN(Cc2ccccc2)CC1)c1cccs1	10µM*	-2%	1%	-2%
CCC(C)(C)NC(=O)CCCSc1nc2ccccc2s1	3.5µM*	2%	2%	-5%
Cc1ccc(CCNC(=O)c2cc(C)nc3c2c(C)nn3-c2ccc(C)cc2)cc1	x	x	x	1%
CCN(CC)S(=O)(=O)c1cccc(C(=O)N2CC(O)CC2C(=O)O)c1 (centres undefined)	-8%	14%	0%	-2%
Cc1c(Cl)cccc1NC(=O)NCc1ccccn1	25%	-5%	-10%	12%
O=c1[nH]nc(N2CCOCC2)c(=O)[nH]1	6%	-7%	4.7µM*	u
COc1ccccc1OCCC(=O)NCc1ccc2c(c1)OCO2	-7%	-4%	30µM*	1%
O=C(COc1ccccc1)Nc1cc(Cl)ccc1Cl	-33%	-5%	-15%	1%
Cc1occc(=O)c1OCc1c(F)cccc1Cl	0%	-1%	21µM*	-13%
Cc1ccc(C(=O)NCC(=O)N2CCCN(C)CC2)cc1C	-1%	14%	0%	-11%
Cc1ccc(NC(=O)CCC(=O)OCc2ccc(Br)cc2)cc1	-11%	-9%	27µM*	-27%
CCS(=O)(=O)N1CCc2cc(C(=O)Nc3ccc(OC)cc3OC)ccc21	10%	x	x	23%
O=C(CNC(=O)c1ccco1)N/N=C/c1c[nH]c2ccccc12	-3%	-7%	-5%	-1%
COc1ccc(CNc2ncnc3onc(-c4ccc(F)cc4)c23)cc1	x	x	x	2%
COCC1CCCCN1C(=O)c1ccc2nc(Cc3ccc(OC)c(OC)c3)oc2c1 (centres undefined)	0%	-1%	-3%	-5%
CCOC(=O)CSc1nnc([C@H](Cc2ccccc2)NC(=O)OC(C)(C)C)o1	21%	0%	3%	9%
c1ccc(CNc2ccnc(-c3ccoc3)n2)cc1	x	x	x	79µM*
NC(=S)NNC(=O)C12CC3CC(CC(C3)C1)C2	-1%	1%	27µM*	-5%
O=C(NCc1ccccn1)Nc1cccc(Cl)c1Cl	10µM*	-2%	-3%	3%
CCN1CCN(CCCNC(=O)Cn2nc(C)n3c(cc4cc(C)ccc43)c2=O)CC1	x	x	x	1%
O=S(=O)(Nc1nc2ccccc2nc1Nc1ccc(N2CCOCC2)cc1)c1cc(Cl)ccc1Cl	1%	0%	12µM*	-23%
Clc1ncccc1-c1nnn(-c2ccccc2)n1	u	6%	-8%	0%
CCc1nn2c(=O)cc(COc3cccc(NC(=O)c4ccco4)c3)nc2s1	9%	-26%	27µM*	u
O=C(c1ccc([N+](=O)[O-])cc1)N1CCN(C(=O)C2CCCCC2)CC1	19%	1%	-10%	12%
O=[N+]([O-])c1ccccc1N/N=C\c1ccccc1Cl	2.5µM*	-9%	-5%	21%
SMILES	BRCA1 expr up	Tb PFK inh	PLK1 PBD block	VDR inh
Cc1cc(C)nc(/N=c2/ssnc2Cl)c1	-64%	-23%	1.1µM*	28µM*
CCNc1ccc(Br)cc(C(=O)/C=C/c2ccc3c(c2)OCO3)c1=O	-31%	1%	u	89µM*
O=C1N=c2ccccc2=C1c1[nH]c(=S)[nH]c1O	-30%	-29%	-10%	3%
Oc1c(C(c2ccc(Cl)cc2)N2CCCC2)sc2nc(-c3ccco3)nn12 (centres undefined)	x	x	x	2%
Nc1c(Cl)ncnc1N/N=C/c1ccc(O)cc1	37%	-7%	-8%	-1%
O=[N+]([O-])c1cccc(/C=N/NC2=NS(=O)(=O)c3ccccc32)c1	-9%	2%	27µM*	-3%
CCC(C)CN1C(=O)CN(S(C)(=O)=O)CC1(C)C(=O)NC(C)C (centres undefined)	x	x	5%	x
CCn1nc([N+](=O)[O-])c(C(C#N)c2nc3cc(C(F)(F)F)ccc3s2)c(Cl)c1=O (centres undefined)	-41%	-8%	24µM*	u
COc1ccc(C(=O)N(Cc2ccco2)Cc2cccs2)c(O)c1	20%	-10%	-13%	4%
